Results published in PubChem BioAssay (NCI).
Compounds without any hit were thinned out: in the full panel of roughly 83,000, 20% have a hit.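 Single-dose data. Exposure time 48 hours. Values below 10 considered active.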 A number with no mark means an inactive call. Active and inactive are the calls of the source.

Legend:
Experiment in all cases: NCI-60 one-dose screen, 48 h (100 = growth as untreated, 0 = no growth, -100 = all killed)
Settings in all cases: 10 µM
[1] = tested on: DU-145 prostate
[2] = tested on: MALME-3M melanoma
[3] = tested on: MDA-MB-231 breast
[4] = tested on: RXF 393 renal
[5] = tested on: SF-268 CNS
[6] = tested on: SF-295 CNS
[7] = tested on: SF-539 CNS
[8] = tested on: UACC-257 melanoma
[9] = tested on: M14 melanoma

| Structure (SMILES) | growth [1] | growth [2] | growth [3] | growth [4] | growth [5] [%] | growth [6] | growth [7] | growth [8] | growth [9] |
| --- | --- | --- | --- | --- | --- | --- | --- | --- | --- |
| COC1CC(Cn2cc(COc3ccc4ccc(=O)oc4c3)nn2)C(OCc2ccccc2)C(OCc2ccccc2)C1OCc1ccccc1 (stereo not drawn) | 101% | 106% | 99.7% | 80.1% | 122 | 102% | 102% | 110% | 102% |
| O=S(=O)(c1ccc(Cl)cc1)c1nc(-c2ccccc2)oc1S(=O)(=O)c1ccc(Cl)cc1 | 97.2% | 91.8% | 76.9% | 7.97% (active) | 97.7 | 92.9% | 84.8% | 85.5% | 90.8% |
| Cc1cc(C)nc(SCC(=O)Nc2ccc(S(N)(=O)=O)cc2)n1 | 114% | 99.1% | 103% | 96% | 125 | 99.8% | 94.8% | 107% | 114% |
| COc1ccc2[nH]c(O)c(N=NC(=O)COc3ccc(NC(=O)Nc4ccc(Cl)c(Cl)c4)cc3)c2c1 | -60.3% (active) | -79.6% (active) | -89.7% (active) | -87.5% (active) | 64.1 | -45.5% (active) | -97.5% (active) | 11.3% | -42.2% (active) |
| Cc1ccc(C(C)C)cc1NC(=O)c1ccccc1O | 63.3% | 9.96% (active) | 65.1% | 57.3% | 55.2 | 61.8% | 49.5% | 29% | 43.2% |
| O=C(NCCCCC(c1ccc(F)cc1)c1ccc(F)cc1)NCCCc1cccnc1 | 22% | -13% (active) | 44.8% | 30.8% | 52.4 | 18.5% | 0.987% (active) | 25.8% | -20.2% (active) |
| CC(=O)NCC1=C(C)C=C2C(=O)[C@](C)(O)C3(CC3)C(C)=C21 | -10.7% (active) | -96.3% (active) | -61.5% (active) | -74.7% (active) | 18.3 | -14.5% (active) | -71.1% (active) | -62% (active) | -69.1% (active) |
